Only some compounds are listed: those with a hit (about 20% of all), similar ones and a draw of the others.
CHX counter – Cycloheximide Counterscreen for Small Molecule Inhibitors of Shiga Toxin. cell reporter, cycloheximide protein synthesis inhibition counterscreen. actives 12% (n = 300,000). max response, %; in the data active = max response mostly above about 13%, no sharp cut-off; inactive = mostly below about 14%; also: read at 38.3 µM for the half of the compounds with a filed dose
Pf growth 48h – Primary qHTS for delayed death inhibitors of the malarial parasite plastid, 48 hour incubation | P. falciparum luciferase growth in erythrocytes, 48 h | Potency, µM (doses to about 28.7 µM), actives largely listed as inhibitors | actives 5.9% (n = 310,000)
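Growth was read as firefly luciferase luminescence after a 48 h, 37 C, 5% CO2 exposure of compounds to reporter-bearing P. falciparum cultures (0.1% parasitemia, 2% hematocrit final) in Albumax-supplemented RPMI 1640.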
Pf growth 96h – Primary qHTS for delayed death inhibitors of the malarial parasite plastid, 96 hour incubation; actives 6.9% (n = 320,000); Potency, µM (doses to about 28.7 µM), usual class: inhibitors; AID 504834, 2011; P. falciparum luciferase reporter growth, 96 h
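Parasite growth measured via integrated firefly luciferase reporter in P. falciparum. Infected erythrocytes at 2% hematocrit, 0.05% parasitemia final were treated 96 hours at 37 C under 5% CO2, and luminescence was read.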
HCMV inh – qHTS Assay for inhibitors of the human cytomegalovirus (HCMV). actives 4.5% (n = 410,000). HFF cells, HCMV-luciferase reporter, 72 h; stronger effect = lower value. activity change, negative = inhibition, % at 57.5 µM. AID 1259415, 2018; in the data active = activity change below about -60%; inconclusive = no clear call, values can overlap the other calls; inactive = above about -39%
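Two-dose cell screen: HFF monolayers treated with compounds and infected with luciferase-expressing HCMV at 1 PFU/cell, 72 h at 37C, then lysed for luciferase measurement.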
Shiga toxin inh – A qHTS for Small Molecule Inhibitors of Shiga Toxin; Vero cells, Shiga toxin protein synthesis inhibition reporter; inhibition, % at 38.7 µM; actives 9.2% (n = 290,000); AID 2315, 2010; in the data active = inhibition mostly above about 28%, no sharp cut-off; inactive = mostly below about 43%
Hits are given with their value; i = inactive; ? = inconclusive; nt = not tested or not shown; [ ] = dose if it differs, or a comment. Unless noted, calls follow the shape of the dose curve; as a rule, active = well fitted inhibition curve with a large enough effect; inconclusive = small, poorly fitted or top-dose-only effect, or another doubt; inactive = no such curve, though single readings can be large or run the other way.

SMILES | CHX counter | Pf growth 48h | Pf growth 96h | HCMV inh | Shiga toxin inh
Cc1ccc(N(C(=O)c2csnn2)C(C(=O)NC2CCCC2)c2cccnc2)c(C)c1 (stereo not given) | i | i | ? | i | i
CN1CCCN(C(c2ccccc2)c2ccc(Cl)cc2)CC1 (stereo not given) | i | 13.5µM | 6.75µM | ? | i
CC(=O)N1CCN(S(=O)(=O)c2cccc(C(=O)Nc3ccc(C)cn3)c2)CC1 | 45 | i | i | i | 77
O=C(CCCCCn1c(=S)[nH]c2ccc(N3CCOCC3)cc2c1=O)NCc1cccc(Cl)c1 | i | i | i | -71 | i
NS(=O)(=O)c1ccc(CCNC(=O)CSCc2ccccc2)cc1 | i | i | ? | i | i
CCOCC(=O)N1CCc2ccccc21 | i | i | nt | i | i
CCc1ccc(-n2c(Cc3ccccc3)nnc2SCc2nc(-c3cccs3)no2)cc1 | nt | nt | nt | i | nt
Cc1cc(C)c(S(=O)(=O)c2ccc(Cl)cc2C)c(Cl)n1 | i | i | i | i | i
COC(=O)C1CCCCN1C(=O)CCc1nnc(CCc2c[nH]c3ccccc23)o1 (stereo not given) | i | ? | ? | i | i
Cc1ccccc1OCC(=O)Nc1cccc(C(=O)OCc2cc(=O)n3c(C)csc3n2)c1 | nt | nt | nt | -89 | nt
O=C(CCSc1ccccc1)NCCSCc1ccco1 | 11 | i | ? | i | i
COc1ccc(CNc2oc(-c3ccccc3)nc2C#N)cc1 | 22 | i | 8.3µM | i | i
COc1ccc(CC(=O)Oc2ccc(C)cc2Br)cc1OC | i | i | i | i | i
CCOC(=O)CN1N=C(/C=C/c2ccc(C(C)C)cc2)CCC1=O | 35 | i | i | i | i
CCN(CC(=O)Nc1c(F)cccc1F)C(=O)c1ccc(OC)c(S(=O)(=O)NC2CCCC2)c1 | nt | nt | nt | -72 | nt
O=C(N/N=C/c1ccc(Br)s1)c1cccs1 | 48 | ? | i | i | 80
COc1ccc(CCN(C)C(=O)CN2C(=O)NC3(CCCc4ccccc43)C2=O)cc1OC (stereo not given) | nt | i | ? | i | nt
COCCNC(=S)N1CCN(c2nc(-c3ccc(F)cc3)cs2)CC1 | 12 | i | ? | i | i
CCN1CCN(CCNC(=O)c2ccc3c(c2)N(Cc2ccc(F)cc2)C(=O)c2ccccc2S3=O)CC1 (stereo not given) | i | 10µM | i | i | i
COc1ccc(-c2cc(C(F)(F)F)n3nc(C)c(-c4ccccc4)c3n2)cc1OC | nt | nt | nt | i | nt
COc1ccc2c(c1)c1c(c(=O)n(-c3cccc(C)c3)c(=O)n1CC(=O)NCC1CCCO1)n2C (stereo not given) | nt | nt | nt | i | nt
Cc1cc(Nc2nnnn2-c2ccccc2)n(-c2ccc(Cl)cc2)n1 | i | 4.7µM | nt | ? | i
O=C(NC(=S)Nc1ccccc1)c1cc(-c2ccccc2)nc2ccccc12 | i | ? | 10µM | i | i
Cc1cc(C)c2nc(NC(=O)c3ccc(S(=O)(=O)N4CCCC4)cc3)sc2c1 | nt | nt | nt | i | nt
CC1SCC(NC(=O)c2cccc(Cl)c2)CS1 (stereo not given) | i | i | i | i | i
SMILES | CHX counter | Pf growth 48h | Pf growth 96h | HCMV inh | Shiga toxin inh
Cc1ccc(-n2nc3c(c2NC(=O)c2cccs2)CS(=O)(=O)C3)c(C)c1 | i | i | 0.59µM | ? | i
COc1ccc2oc(=O)c(-c3nnc(-c4ccc(C)cc4)o3)cc2c1 | nt | nt | nt | i | nt
Cc1cccc(NC(=O)Nc2cccnc2)c1C | i | i | i | i | i
Cc1cc(-c2ccccc2)nc(N(C)N)c1S(C)(=O)=O | i | ? | i | i | i
CCN(CC)S(=O)(=O)c1ccc(NC(=O)CCc2c(C)nc3cc(-c4ccc(Cl)cc4)nn3c2C)cc1 | nt | nt | nt | -76 | nt
FC(F)(F)c1nc2ccccc2n2c(-c3ccc(Cl)cc3Cl)nnc12 | i | i | i | i | i
CCc1nnc(NC(=O)c2cccc(S(=O)(=O)N3CCN(C)CC3)c2)s1 | nt | nt | nt | i | nt
Cc1c(C(=O)NCc2ccc(F)cc2)oc2ccc(S(=O)(=O)N3CCCCC3)cc12 | nt | nt | nt | i | nt
CC(=O)Nc1ccc(N2CCN(c3ccc(C(F)(F)F)cn3)CC2)nc1 | i | i | i | i | i
O=C(NCCCn1ccnc1)c1[nH]c(C(F)(F)F)nc1-c1ccccc1 | nt | nt | nt | i | nt
COc1ccc(-c2ccc3c(c2)N(C(C)C)C(=O)COC3)cc1 | nt | nt | nt | i | nt
CCOC(=O)c1nn(C)c(=S)n(C)c1=O | nt | nt | nt | i | nt
Cc1ccc(-n2nc3c(N4CCC(C(=O)NCc5ccccc5C)CC4)nnc(C)c3c2C)cc1 | i | ? | ? | nt | i
CCN(CC)S(=O)(=O)c1cccc(C(=O)N/N=C(\C)c2ccc(O)cc2O)c1 | i | i | ? | -95 | i
COc1ccc(C(=O)NCC(=O)N/N=C(\C)c2ccco2)cc1OC | i | i | i | i | i
Cc1c(C(C)C)c(=O)n(-c2ccc(S(=O)(=O)NC3CCCCC3)cc2)n1C | i | i | ? | -89.3 | i
c1ccc(-c2nnc(CN3CCCCC3)o2)cc1 | 41 | i | i | i | 75
CN1CCC/C1=C/C=C1\SC(=S)NC1=O | i | i | ? | i | 35
C=CCn1c(SCC(=O)c2c(N)n(C3CC3)c(=O)[nH]c2=O)nnc1-c1ccccc1OC | nt | ? | 11.7µM | i | nt
CC1CCC(NC(=O)CN2C(=O)c3cccnc3Oc3ccc(Cl)cc32)CC1 (stereo not given) | 16 | ? | i | i | i
Fc1ccc(CN2CCN(c3ncnc4scc(-c5ccc(F)cc5)c34)CC2)cc1 | i | nt | ? | -86 | i
Cc1ccc(-c2noc(CCCC(=O)NC3CCCC3)n2)cc1 | i | i | i | -80 | i
O=C(Nc1ccc2c(c1)OCCO2)c1cc2sccc2n1Cc1ccccc1 | i | ? | ? | ? | 126
O=C1CCCC2=C1C(c1ccc(O)c(O)c1)Nc1ccc3ncccc3c12 (stereo not given) | i | i | i | i | 33.3
CC1(C)Cc2nc3oc4c(SCC(N)=O)ncnc4c3cc2CO1 | i | i | i | ? | i
SMILES | CHX counter | Pf growth 48h | Pf growth 96h | HCMV inh | Shiga toxin inh
CN1C(C(=O)NCc2ccccc2)CC2Cn3c(nc4cc5ccccc5cc43)C21 (stereo not given) | i | ? | ? | i | i
CC(=O)Nc1cc2nn(-c3ccccc3)nc2cc1C | 59.4 | i | 13.1µM | i | 82.9
O=C(CN(CC1CCCO1)C(=O)CNS(=O)(=O)c1ccc(F)cc1)NC1CCCCC1 (stereo not given) | i | i | i | i | i
COc1ccc(OC)c(S(=O)(=O)Nc2ccc(Oc3ccccc3)cc2)c1 | i | i | i | -64 | i
CCCn1c2ccccc2c2cnn(CC(=O)N3CCC(C(=O)OCC)CC3)c(=O)c21 | nt | nt | nt | i | nt
COc1ccccc1N1C(N)=NC(N)=NC1(C)C | i | ? | i | i | i
CC(C)CCSc1nc(N)c(C#N)cc1C#N | 33 | 12µM | i | ? | i
O=C(Cn1c(SCc2cccc(F)c2)nc2cccnc21)Nc1ccc(F)c(Cl)c1 | nt | nt | nt | -73 | nt
CCC(C)c1ccc(O)c(NC(=O)c2ncn[nH]2)c1 (stereo not given) | i | i | 3.3µM | i | i
O=C1NC2(CCCCC2)C(=O)N1Cc1ccc([N+](=O)[O-])cc1 | i | i | i | i | i
Cc1cccc(OCC(=O)Nc2ccc(C(=O)Nc3ccccc3C(=O)O)cc2)c1 | nt | nt | nt | i | nt
O=C(CCCSCCCC(=O)NN=Cc1ccccc1)NN=Cc1ccccc1 | nt | nt | nt | i | nt
